Results from PubChem BioAssay (NCATS).
Inconclusive results are not listed. Unmarked numbers belong to inactive results. Calls come from the whole dose curve; as a rule, active = well fitted inhibition curve with a large enough effect; inconclusive = small, poorly fitted or top-dose-only effect; inactive = flat fitted curve, though single readings scatter.

These compounds were tested against Ubiquitin carboxyl-terminal hydrolase 1 (Homo sapiens) (UniProt O94782) (assay: Inhibitors of USP1/UAF1: Pilot qHTS (AID 504865;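 note: rhodamine fluorescence freed from ubiquitin-rhodamine substrate followed over time; top concentration of the series differs between compounds; nearly all actives have a fitted effect of over 35% in size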)). Settings: purified USP1/UAF1, Ub-rhodamine cleavage fluorescence; series mostly up to 54.9 µM; activity change, negative = inhibition: at the top concentration.
Source text: Deubiquitinating enzymes (DUBs) are a class of enzymes that can cleave isopeptide bond formed between the C-terminal carboxylate of ubiquitin and a lysine side-chain amino group on the target protein. Among them, ubiquitin specific proteases (USPs) constitute the largest DUB family. Human USPs are emerging as promising targets for pharmacological intervention because of their connection to a number of human diseases, including prostate, colon and breast cancer (1, 2), pediatric acute lymphoblastic leukemia (3), and familial cylindromatosis (4). The advantage of inhibiting USPs lies in the potential specificity of therapeutic intervention that can lead to better efficacy and reduce nonspecific side effects.
In a collaboration between the University of Delaware and the NIH Chemical Genomics Center, a high-throughput screen assay was developed to screen for USP1/UAF1 inhibitors. This miniaturized assay has a fluorescent read-out and is used to screen the NIH Molecular Libraries Small Molecule Repository (MLSMR) in order to identify a small molecule that inhibits USP1.
NIH Chemical Genomics Center [NCGC]
NIH Molecular Libraries Probe Centers Network [MLPCN]
Assay Submitter (PI): Zhihao Zhuang, University of Delaware
1. Priolo, C., et al. (2006) The isopeptidase USP2a protects human prostate cancer from apoptosis. Cancer Res 66, 8625-8632
2. Popov, N., et al. (2007) The ubiquitin-specific protease USP28 is required for MYC stability. Nat Cell Biol 9, 765-774
3. De Pitta, C., et al. (2005) A leukemia-enriched cDNA microarray platform identifies new transcripts with relevance to the biology of pediatric acute lymphoblastic leukemia. Haematologica 90, 890-898
4. Kovalenko, A., et al. (2003) The tumour suppressor CYLD negatively regulates NF-kappaB signalling by deubiquitination. Nature 424, 801-805
3 microliters of reagents (buffer in columns 3 and 4 as negative control and 1nM USP1/UAF1 complex in columns 1, 2, and 5-48) are dispensed into Greiner black solid bottom 1536-well assay plates. Compounds are then transferred via Kalypsys pin tool equipped with 1536-pin array (10nl slotted pins, V&P Scientific, San Diego, CA). Following an incubation step of 15 min at room temperature, 1ul of Ub-Rho substrate (150nM final concentration) is added to initiate the reaction. The plates are immediately centrifuged at 1000 rpm for 15 seconds, and subsequently transferred to a ViewLux high-throughput CCD imager (PerkinElmer) wherein kinetic measurements of fluorescence are acquired using 480 nm excitation/540 nm emission filter set (6 reads every 60 seconds, see Table 1). All reagents are diluted in an assay buffer consisting of 50mM HEPES (pH 7.8), 0.5mM EDTA, 0.1 mg/ml BSA, 1mM TCEP, and 0.01% Tween-20.
% is set by controls: 0 for no effect and ±100 for the full control effect.

Ubiquitin carboxyl-terminal hydrolase 1 (Homo sapiens), sequence (O94782 whole entry, looked up): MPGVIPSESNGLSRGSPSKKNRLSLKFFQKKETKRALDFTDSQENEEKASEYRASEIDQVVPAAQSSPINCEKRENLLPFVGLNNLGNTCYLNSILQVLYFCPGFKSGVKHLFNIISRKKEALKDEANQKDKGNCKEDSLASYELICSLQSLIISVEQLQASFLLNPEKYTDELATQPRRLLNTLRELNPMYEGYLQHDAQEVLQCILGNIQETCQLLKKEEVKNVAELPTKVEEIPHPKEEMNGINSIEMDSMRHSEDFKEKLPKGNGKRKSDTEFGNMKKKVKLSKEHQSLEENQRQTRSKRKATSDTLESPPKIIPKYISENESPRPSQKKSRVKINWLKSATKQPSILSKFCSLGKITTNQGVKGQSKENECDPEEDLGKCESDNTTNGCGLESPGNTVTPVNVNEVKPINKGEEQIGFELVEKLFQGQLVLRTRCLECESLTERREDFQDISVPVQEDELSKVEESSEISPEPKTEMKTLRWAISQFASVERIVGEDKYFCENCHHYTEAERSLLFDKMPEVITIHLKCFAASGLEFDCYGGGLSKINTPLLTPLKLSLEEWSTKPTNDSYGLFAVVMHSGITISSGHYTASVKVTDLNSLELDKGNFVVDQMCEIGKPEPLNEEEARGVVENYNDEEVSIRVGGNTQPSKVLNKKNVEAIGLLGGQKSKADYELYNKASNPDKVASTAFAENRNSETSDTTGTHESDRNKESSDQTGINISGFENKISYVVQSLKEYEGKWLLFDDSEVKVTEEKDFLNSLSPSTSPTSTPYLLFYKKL

**Q.** How did the “activity change, negative = inhibition” value turn out when `CN1CCN(c2cc(-c3ccc(N(C)C)cc3)ncn2)CC1` was run?
**A.** -7.65% [at 114 µM]

**Q.** How did the “activity change, negative = inhibition” value turn out when `O=c1c(-c2ccccc2)nc2cnc(Nc3ccccc3)nc2n1Cc1cccs1` was run?
**A.** -13.8%

**Q.** For `COc1ccc(-c2nc3cnc(N4CCOCC4)nc3n(C3CC3)c2=O)cc1`, which “activity change, negative = inhibition” value is on record?
**A.** -8.88%

**Q.** Which “activity change, negative = inhibition” value does the source give for `CN(C)c1ccnc(-c2cccc(NS(C)(=O)=O)c2)n1` here?
**A.** -4.67% [at 114 µM]

**Q.** `COc1cccc(Nc2ncc3nc(-c4ccc(F)cc4)c(=O)n(C)c3n2)c1` was tested. Which “activity change, negative = inhibition” value did it give?
**A.** -8.45%

**Q.** For `COc1ccc(-c2nc3cnc(N4CCOCC4)nc3n(C)c2=O)cc1`, which “activity change, negative = inhibition” value is on record?
**A.** -8.2%

**Q.** For `COc1ccc(-c2nc3cnc(N4CCN(C)CC4)nc3n(Cc3cccc(OC)c3)c2=O)cc1`, which “activity change, negative = inhibition” value is on record?
**A.** -9.05%

**Q.** How did the “activity change, negative = inhibition” value turn out when `COc1ccc(-c2nc3cnc(Oc4cccc(Cl)c4)nc3n(CCC#N)c2=O)cc1` was run?
**A.** -7.78%

**Q.** For `FC(F)(F)c1ccccc1-c1nc(N2CCNCC2)c2ccccc2n1`, which “activity change, negative = inhibition” value is on record?
**A.** -5.84% [at 114 µM]

**Q.** `CCNc1ncc2nc(C)c(=O)n(-c3ccc(OC)cc3)c2n1` was tested. Which “activity change, negative = inhibition” value did it give?
**A.** -8.74%

**Q.** For `COc1ccccc1-c1cncnc1NCCN1CCOCC1`, which “activity change, negative = inhibition” value is on record?
**A.** -0.015% [at 114 µM]

**Q.** How did the “activity change, negative = inhibition” value turn out when `CCNc1ncc2ncc(=O)n(CCOC)c2n1` was run?
**A.** -3.45%

**Q.** For `COc1ccc(-n2c(=O)cnc3cnc(N(C)C)nc32)cc1`, which “activity change, negative = inhibition” value is on record?
**A.** -6.28%

**Q.** With `CNc1ccnc(-c2ccccc2OC)n1` as the compound, how does the “activity change, negative = inhibition” value read?
**A.** -10.3%

**Q.** Which “activity change, negative = inhibition” value does the source give for `CCNc1ncc2ncc(=O)n(Cc3cccs3)c2n1` here?
**A.** -11.8%

**Q.** For `COCCn1c(=O)c(-c2cccc(C#N)c2)nc2cnc(OC)nc21`, which “activity change, negative = inhibition” value is on record?
**A.** -7.78%

**Q.** For `O=c1c(-c2ccc(Cl)cc2)nc2cnc(N3CCOCC3)nc2n1C[C@H]1CCCO1`, which “activity change, negative = inhibition” value is on record?
**A.** -3.65%

**Q.** With `COc1ccc(-c2nc3cnc(N4CCOCC4)nc3n(C[C@H]3CCCO3)c2=O)cc1` as the compound, how does the “activity change, negative = inhibition” value read?
**A.** -8.31%

**Q.** How did the “activity change, negative = inhibition” value turn out when `COCCn1c(=O)c(-c2ccc(Cl)cc2)nc2cnc(Nc3ccccc3)nc21` was run?
**A.** -6.56%

**Q.** For `COc1ccc(-n2c(=O)cnc3cnc(N4CCOCC4)nc32)cc1`, which “activity change, negative = inhibition” value is on record?
**A.** -9.62%

**Q.** How did the “activity change, negative = inhibition” value turn out when `CCNc1ncc2nc(-c3ccc(F)cc3)c(=O)n(CCOC)c2n1` was run?
**A.** -8.19%

**Q.** With `CNc1ccnc(-c2ccccc2C(F)(F)F)n1` as the compound, how does the “activity change, negative = inhibition” value read?
**A.** -7.56% [at 114 µM]

**Q.** How did the “activity change, negative = inhibition” value turn out when `CN1CCN(c2ncc3nc(-c4cc(F)cc(F)c4)c(=O)n(CCc4ccccc4)c3n2)CC1` was run?
**A.** -22.2%

**Q.** For `COCCNc1ncnc2ccc(-c3ccc(C(=O)N(C)C)cc3)cc12`, which “activity change, negative = inhibition” value is on record?
**A.** -9.86%

**Q.** With `c1cncc(CNc2ncncc2-c2cccnc2)c1` as the compound, how does the “activity change, negative = inhibition” value read?
**A.** -6.94%

**Q.** With `COc1ccc(-n2c(=O)c(-c3cn(C)c4ccccc34)nc3cnc(N4CCOCC4)nc32)cc1` as the compound, how does the “activity change, negative = inhibition” value read?
**A.** -7.66%

**Q.** For `Cc1noc(C)c1-c1ccc2ncnc(N(C)C)c2c1`, which “activity change, negative = inhibition” value is on record?
**A.** -12.3%

**Q.** For `CN(C)c1ncc2nc(-c3ccc(F)cc3)c(=O)n(Cc3cccs3)c2n1`, which “activity change, negative = inhibition” value is on record?
**A.** -7.78%

**Q.** For `Cn1c(=O)c(-c2ccc(Cl)cc2)nc2cnc(Oc3cccc(Cl)c3)nc21`, which “activity change, negative = inhibition” value is on record?
**A.** -18.7%

**Q.** For `Cc1ccccc1-c1nc(N2CCNCC2)c2ccccc2n1`, which “activity change, negative = inhibition” value is on record?
**A.** -16.6%

**Q.** For `Cc1cnc(CNc2ccnc(-c3ccccc3CN(C)C)n2)cn1`, which “activity change, negative = inhibition” value is on record?
**A.** -4.26%

**Q.** `O=c1c(-c2cc(F)cc(F)c2)nc2cnc(N3CCOCC3)nc2n1C[C@H]1CCCO1` was tested. Which “activity change, negative = inhibition” value did it give?
**A.** -6.89%

**Q.** With `c1ccc(CNc2ncnc3ccc(-c4cccnc4)cc23)cc1` as the compound, how does the “activity change, negative = inhibition” value read?
**A.** -17.8%

**Q.** `CN1CCN(c2ncc3nc(-c4cc(F)cc(F)c4)c(=O)n(C)c3n2)CC1` was tested. Which “activity change, negative = inhibition” value did it give?
**A.** -11.2%

**Q.** How did the “activity change, negative = inhibition” value turn out when `CN(C)C(=O)c1ccc(-c2cncnc2N2CCNCC2)cc1` was run?
**A.** -4.37%

**Q.** For `Cc1cnc(CNc2ncncc2-c2c(C)noc2C)cn1`, which “activity change, negative = inhibition” value is on record?
**A.** -3.57%

**Q.** With `Cc1nc2cnc(N3CCOCC3)nc2n(C)c1=O` as the compound, how does the “activity change, negative = inhibition” value read?
**A.** -9%

**Q.** How did the “activity change, negative = inhibition” value turn out when `COCCNc1nc(-c2ccccc2OC)nc2ccccc12` was run?
**A.** -3.78%

**Q.** How did the “activity change, negative = inhibition” value turn out when `N#Cc1ccccc1-c1ccc2ncnc(N3CCNCC3)c2c1` was run?
**A.** -1.66% [at 114 µM]

**Q.** Which “activity change, negative = inhibition” value does the source give for `Cc1cnc(CNc2ncncc2-c2ccccc2C(F)(F)F)cn1` here?
**A.** -2.45% [at 114 µM]
